Inconclusive results are not listed. Calls of active or inactive are those of the source. Unless noted, the call rests on the fitted dose curve.
Columns and labels:
[1] = Nuclear factor erythroid 2-related factor 2/antioxidant responsive element (Nrf2/ARE) small molecule agonists: qHTS cell viability counter screen in human keratinocytes (AID 1919968; active means well fitted curve in the direction sought with a large enough effect in the repeat runs; an effect the other way counts as inactive or inconclusive; further: nearly all actives have a fitted effect of over 55% in size)
Outline: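 Measured as CellTiter-Fluor fluorescence, this readout tracks cytotoxicity in the same wells as the ARE-luciferase screen. HaCaT reporter cells (1,500/well) received compounds after a 5 h pre-incubation and were exposed for 23 h.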

[2] = Nuclear factor erythroid 2-related factor 2/antioxidant responsive element (Nrf2/ARE) small molecule agonists: luciferase reporter gene qHTS assay in human keratinocytes (AID 1919969); further: nearly all actives have a fitted effect of over 35% in size
[3] = molecular target: Gonadotropin-releasing hormone receptor (Homo sapiens) (UniProt P30968); assay: Human gonadotropin-releasing hormone receptor (GnRHR) small molecule agonists, calcium flux assay in GnRHR-HEK293 cells (AID 1920063); further: nearly all actives have a fitted effect of over 35% in size
Gonadotropin-releasing hormone receptor (Homo sapiens), sequence (P30968 whole entry, looked up): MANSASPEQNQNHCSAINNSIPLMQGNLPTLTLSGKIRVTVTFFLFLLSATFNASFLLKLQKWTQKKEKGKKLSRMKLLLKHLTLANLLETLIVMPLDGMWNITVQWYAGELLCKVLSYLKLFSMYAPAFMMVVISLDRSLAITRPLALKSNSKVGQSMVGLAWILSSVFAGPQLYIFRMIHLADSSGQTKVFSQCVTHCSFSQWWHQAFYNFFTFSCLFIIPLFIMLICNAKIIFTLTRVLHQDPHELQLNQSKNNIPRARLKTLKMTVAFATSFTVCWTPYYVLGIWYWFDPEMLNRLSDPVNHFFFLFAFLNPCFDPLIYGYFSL
Outline: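 Fluorescence kinetics (480 nm excitation, 540 nm emission; 3 min, 1 s steps) report calcium mobilisation in human GnRHR-HEK293 cells in agonist mode. Dye incubation: 1 h, 37 C.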

[4] = molecular target: KiSS-1 receptor (Homo sapiens) (UniProt Q969F8); assay: Human kisspeptin (KISS1R) small molecule agonists, calcium flux assay in KISS1R-HEK293 cells (AID 1920064; active means well fitted curve in the direction sought with a large enough effect in the repeat runs; an effect the other way counts as inactive or inconclusive)
KiSS-1 receptor (Homo sapiens), sequence (Q969F8 whole entry, looked up): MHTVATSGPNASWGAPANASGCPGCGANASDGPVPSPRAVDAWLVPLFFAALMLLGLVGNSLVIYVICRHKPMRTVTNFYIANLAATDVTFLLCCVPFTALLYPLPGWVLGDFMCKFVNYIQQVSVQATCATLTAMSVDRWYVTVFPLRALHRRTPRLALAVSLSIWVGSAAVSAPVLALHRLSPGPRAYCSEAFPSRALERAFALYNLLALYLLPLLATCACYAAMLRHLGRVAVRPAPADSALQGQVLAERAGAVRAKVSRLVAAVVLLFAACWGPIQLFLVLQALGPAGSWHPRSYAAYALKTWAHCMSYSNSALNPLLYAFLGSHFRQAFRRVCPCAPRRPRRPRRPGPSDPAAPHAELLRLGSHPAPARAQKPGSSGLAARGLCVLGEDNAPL
Outline: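 Measures KISS1R agonism through calcium-sensitive dye fluorescence in stably transfected HEK293 cells, read for 3 min after pin-tool compound delivery; 15-point titrations in triplicate.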

[5] = G protein-coupled receptor (GPCR) small molecule agonists, calcium flux assay: HEK293 wild type cell line counter screen (AID 1920065)
Outline: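 Readout: fluorescence at 480 nm excitation/540 nm emission, sampled at 1 s intervals for 3 min. Cells had been cultured 18 h, then dye-loaded 1 h at 37 C before compound or ATP addition.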

[6] = p53 small molecule agonists, cell-based qHTS assay with human liver microsomes (AID 1963577);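 further: p53 response element beta-lactamase reporter cells with liver microsomes plus NADPH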
Outline: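 16 h, 37 C exposure of p53RE-bla cells to compounds with human liver microsomes and NADPH (0.5 mg/mL final each); detection via LiveBLAzer mixture, 2 h dark at room temperature.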

[7] = p53 small molecule agonists, cell-based qHTS assay with human liver microsomes: qHTS cell viability counter screen (AID 1963579); further: nearly all actives have a fitted effect of over 45% in size
Outline: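 In this multiplexed counter screen, the reporter plates were subsequently treated with CellTiter-Glo so that cell viability, reflected by luminescence, could be recorded for p53RE-bla cells dosed 16 h with compounds under microsomal activation (HLM and NADPH).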

[8] = p53 small molecule agonists, cell-based qHTS assay with rat liver microsomes: qHTS cell viability counter screen (AID 1963580); further: nearly all actives have a fitted effect of over 45% in size
Outline: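 p53RE-bla HCT-116 cells (4,000/well) rested 5 h at 37 C, then given Tox21 compounds in DMSO with rat liver microsomes (0.5 mg/mL final) plus NADPH (0.5 mg/mL final) for 16 h at 37 C. Viability read by CellTiter-Glo luminescence after 30 min at room temperature.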

[9] = p53 small molecule agonists, cell-based qHTS assay: qHTS cell viability counter screen (AID 1963581); further: nearly all actives have a fitted effect of over 45% in size
Outline: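 In the same plates used for the p53 bla reporter, HCT-116 cells given compounds for 16 h at 37 C received CellTiter-Glo; luminescence was recorded 30 min later at room temperature.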

[10] = p53 small molecule agonists, cell-based qHTS assay (AID 1963582; active means well fitted activation curve with a large enough effect in the signal ratio in the repeat runs, not every such curve was filed as active; the % refers to the signal ratio)
Outline: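 Compounds are pin-transferred in DMSO onto p53RE-bla cells and incubated 16 h at 37 C. The B/G FRET beta-lactamase substrate is then applied for 2 h at RT and fluorescence recorded.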

[11] = molecular target: 5-hydroxytryptamine receptor 2A (Homo sapiens) (UniProt P28223); assay: 5-hydroxytryptamine receptor 2A (HTR2A) small molecule agonists, cell-based qHTS assay (AID 1963587); further: nearly all actives have a fitted effect of over 30% in size
5-hydroxytryptamine receptor 2A (Homo sapiens), sequence (P28223 whole entry, looked up): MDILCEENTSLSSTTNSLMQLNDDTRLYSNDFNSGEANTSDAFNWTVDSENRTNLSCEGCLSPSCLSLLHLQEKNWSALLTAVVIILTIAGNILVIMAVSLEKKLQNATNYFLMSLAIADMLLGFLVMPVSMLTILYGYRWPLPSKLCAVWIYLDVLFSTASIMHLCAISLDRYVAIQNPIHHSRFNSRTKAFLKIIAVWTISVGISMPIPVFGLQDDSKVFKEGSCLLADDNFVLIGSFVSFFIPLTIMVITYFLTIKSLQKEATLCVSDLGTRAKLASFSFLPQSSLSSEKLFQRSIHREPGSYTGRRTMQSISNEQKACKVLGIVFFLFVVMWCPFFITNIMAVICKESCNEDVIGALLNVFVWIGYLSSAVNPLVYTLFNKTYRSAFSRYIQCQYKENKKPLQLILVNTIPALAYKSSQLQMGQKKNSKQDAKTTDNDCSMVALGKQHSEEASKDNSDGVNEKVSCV
Outline: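 HTR2A-CHO cells, plated 18 h at 37 C/5% CO2, dye-loaded 1 h at 37 C; compounds in DMSO added by pin tool (agonist mode). Intracellular calcium flux read as kinetic fluorescence on FDSS over 2 min at 1 s intervals.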

[12] = molecular target: Muscarinic acetylcholine receptor M1 (Homo sapiens) (UniProt P11229); assay: Cholinergic receptor muscarinic 1 (CHRM1) small molecule antagonists, cell-based qHTS assay (AID 1963588); further: nearly all actives have a fitted effect of over 40% in size
Muscarinic acetylcholine receptor M1 (Homo sapiens), sequence (P11229 whole entry, looked up): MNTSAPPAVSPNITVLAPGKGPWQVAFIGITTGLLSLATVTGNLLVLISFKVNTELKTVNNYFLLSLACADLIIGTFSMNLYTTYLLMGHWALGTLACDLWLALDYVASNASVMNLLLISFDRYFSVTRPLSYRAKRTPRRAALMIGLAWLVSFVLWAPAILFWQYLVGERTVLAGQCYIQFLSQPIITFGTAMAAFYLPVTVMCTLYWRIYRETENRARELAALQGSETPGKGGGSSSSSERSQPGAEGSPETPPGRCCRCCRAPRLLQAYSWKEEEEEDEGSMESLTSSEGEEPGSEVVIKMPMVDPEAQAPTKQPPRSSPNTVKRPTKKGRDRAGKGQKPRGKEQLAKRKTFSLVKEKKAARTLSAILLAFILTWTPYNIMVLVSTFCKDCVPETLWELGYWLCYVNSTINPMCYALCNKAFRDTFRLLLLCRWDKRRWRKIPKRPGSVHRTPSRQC
Outline: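 CHRM1-CHO calcium-flux assay, antagonist mode. Cells were seeded 18 h, dye-loaded 1 h at 37 C and given compound for 5 min at RT, then acetylcholine was added at 50nM. FDSS fluorescence was read 3 min; 15 concentrations, three runs.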

[13] = molecular target: Muscarinic acetylcholine receptor M1 (Homo sapiens) (UniProt P11229); assay: Cholinergic receptor muscarinic 1 (CHRM1) small molecule agonists, cell-based qHTS assay (AID 1963589); further: nearly all actives have a fitted effect of over 35% in size
Outline: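 Each compound was tested at 15 concentrations across three independent runs on dye-loaded CHO cells stably expressing human CHRM1, reading intracellular calcium fluorescence kinetically at 1 sec intervals.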

[14] = molecular target: Beta-2 adrenergic receptor (Homo sapiens) (UniProt P07550); assay: Adrenergic beta2 receptor (ADRB2) small molecule antagonists, cell-based qHTS assay (AID 1963592); further: series mostly up to about 92 µM; nearly all actives have a fitted effect of over 50% in size
Beta-2 adrenergic receptor (Homo sapiens), sequence (P07550 whole entry, looked up): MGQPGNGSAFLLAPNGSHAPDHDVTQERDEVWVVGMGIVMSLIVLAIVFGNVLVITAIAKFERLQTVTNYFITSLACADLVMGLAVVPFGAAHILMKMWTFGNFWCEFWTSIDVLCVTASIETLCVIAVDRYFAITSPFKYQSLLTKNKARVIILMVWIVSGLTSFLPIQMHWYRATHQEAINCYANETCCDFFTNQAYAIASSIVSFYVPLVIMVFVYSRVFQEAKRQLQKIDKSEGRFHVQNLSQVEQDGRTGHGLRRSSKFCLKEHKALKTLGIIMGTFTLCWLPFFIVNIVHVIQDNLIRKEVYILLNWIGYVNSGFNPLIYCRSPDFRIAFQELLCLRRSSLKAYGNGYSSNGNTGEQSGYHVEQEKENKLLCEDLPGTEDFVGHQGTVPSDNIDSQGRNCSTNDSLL
Outline: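 Cells (CHO, stable ADRB2 overexpression) incubated 18-20hr at 37C; compounds added from DMSO; agonist mix (1nM isoproterenol, 100uM IBMX, 25uM Ro-20-1724) added; 0.5hr RT; d2-cAMP and anti-cAMP-cryptate added; 1hr RT; 665/615 nm read.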

[15] = molecular target: D(2) dopamine receptor (Homo sapiens) (UniProt P14416); assay: Dopamine D2 receptor (DRD2) small molecule agonists, cell-based qHTS assay (AID 1963594); further: nearly all actives have a fitted effect of over 35% in size
D(2) dopamine receptor (Homo sapiens), sequence (P14416 whole entry, looked up): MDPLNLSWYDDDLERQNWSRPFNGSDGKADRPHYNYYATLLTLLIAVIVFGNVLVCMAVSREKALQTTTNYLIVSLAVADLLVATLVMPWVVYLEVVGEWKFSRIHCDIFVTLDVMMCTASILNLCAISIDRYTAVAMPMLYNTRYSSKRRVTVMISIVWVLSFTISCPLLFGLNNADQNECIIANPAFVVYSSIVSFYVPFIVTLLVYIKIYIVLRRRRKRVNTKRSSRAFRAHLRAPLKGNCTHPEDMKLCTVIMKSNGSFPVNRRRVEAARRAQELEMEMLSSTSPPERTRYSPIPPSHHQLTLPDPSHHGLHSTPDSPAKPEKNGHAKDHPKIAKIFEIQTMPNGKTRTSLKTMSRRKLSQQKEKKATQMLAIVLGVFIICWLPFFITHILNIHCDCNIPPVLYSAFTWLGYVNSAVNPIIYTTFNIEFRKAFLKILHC
Outline: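 HEK293 cells stably expressing DRD2 were cultured 24 h at 37 C, then given Ro20-1724 (0.1 mM final) and compounds for 10 min at room temperature. NKH477 (200nM) was then added for 30 min. cAMP was read by HTRF.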

[16] = molecular target: D(2) dopamine receptor (Homo sapiens) (UniProt P14416); assay: Dopamine D2 receptor (DRD2) small molecule antagonists, cell-based qHTS assay (AID 1963595; active means well fitted inhibition curve with a large enough effect in the signal ratio in the repeat runs, with a control signal flat; the % refers to the signal ratio)
Outline: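 Stable D2 receptor HEK293 line, 24 h after seeding. Compound preincubated 10 min, then quinpirole (12 nM) with forskolin analogue NKH477 (200 nM), 30 min, room temperature. Detection by time-resolved FRET of cAMP.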

[17] = molecular target: 5-hydroxytryptamine receptor 2A (Homo sapiens) (UniProt P28223); assay: 5-hydroxytryptamine receptor 2A (HTR2A) small molecule antagonists, cell-based qHTS assay (AID 1963586); further: nearly all actives have a fitted effect of over 45% in size
Outline: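 Antagonist-mode intracellular calcium assay: DOI (4 nM) added after 5 min compound pre-incubation at room temperature to dye-loaded HTR2A-CHO cells. Fluorescence followed for 3 min, sampled every second.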

[18] = cAMP Responsive Elements (CRE) small molecule agonists, cell-based qHTS assay (AID 1963590)
Outline: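 Cell line: CRE-bla HEK 293T; medium DMEM/10% dialyzed FBS/0.1 mM NEAA/1 mM pyruvate/25 mM HEPES; 3 h compound exposure; beta-lactamase FRET readout after 2 h substrate loading at RT.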

[19] = cAMP Responsive Elements (CRE) small molecule antagonists, cell-based qHTS assay (AID 1963591; active means well fitted inhibition curve with a large enough effect in the signal ratio in the repeat runs, not every such curve was filed as active; the % refers to the signal ratio)
Outline: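 Inhibition of NKH477-driven (0.25 uM final) CRE-beta-lactamase signal in HEK293T cells, 3 h compound exposure at 37 °C, detected by FRET substrate fluorescence.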

Measured: Potency

CCCn1cnc2c1c(=O)n(CCCCC(C)=O)c(=O)n2C
not listed: [17] | [18] | [19]
inactive: all other assays above

COC(=O)C(C)(C)C
not listed: [9] | [10] | [11] | [12]
inactive: all other assays above

O=C1Nc2cc(Cl)ccc2Oc2ccccc21
not listed: [9] | [17] | [19]
inactive: all other assays above

CCCCCOc1ccc(C2SC(=O)NC2=O)cc1OCC (configuration not stated)
not listed: [10] | [18] | [19]
inactive: all other assays above

CCC1=C(C)CN(C(=O)NCCc2ccc(S(=O)(=O)NC(=O)NC3CCC(C)CC3)cc2)C1=O (configuration not stated)
not listed: [11] | [12] | [13] | [17] | [18] | [19]
inactive: all other assays above

CNC(=O)CN(CCN(CCN(CC(=O)[O-])CC(=O)NC)CC(=O)[O-])CC(=O)[O-].O.[Gd+3]
not listed: [12] | [15] | [17]
inactive: all other assays above

CCOC(=O)Cc1cccc2ccccc12
not listed: [9] | [18] | [19]
inactive: all other assays above

NS(=O)(=O)c1cc2c(cc1Cl)NC(C(Cl)Cl)NS2(=O)=O (configuration not stated)
not listed: [11] | [12] | [13] | [16] | [17]
inactive: all other assays above
